Laboratory results reported in PubChem BioAssay (Tox21).
Records with an inconclusive call do not appear. Where a call stands in place of a potency, no number is given. The source made the active and inactive calls. Calls come from the whole dose curve.

Test: p53 small molecule agonists, cell-based qHTS assay with human liver microsomes (AID 1963577)
Summary of the method: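 p53RE-bla reporter cells were pre-incubated 5 h at 37 C, then treated with compounds plus human liver microsomes (0.5 mg/mL final) and NADPH (0.5 mg/mL final) for 16 h at 37 C. Beta-lactamase activity was read by LiveBLAzer fluorescence after 2 h at room temperature.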

Row | SMILES | Potency
1 | CC12CCC(CC1)C(C)(C)O2 | inactive
2 | Oc1ccc(Cc2ccccc2O)cc1 | inactive
3 | COc1ccc([N+](=O)[O-])cc1N | inactive
4 | CCCCOC(=O)COc1ccc(Cl)cc1Cl | inactive
5 | CC(CCO)CC(C)(C)C (stereo not drawn) | inactive
6 | c1cc(-c2ccncc2)ccn1 | inactive
7 | CC(O)CC(C)(C)O (stereo not drawn) | inactive
8 | CC(C)=CCC/C(C)=C/CO | inactive
9 | CC1=NN(c2ccccc2)C(=O)C1 | inactive
10 | CCN1CCCC1=O | inactive
11 | CC(C)=CCCC(C)CCO (stereo not drawn) | inactive
12 | CCCCOC(=O)CC(CC(=O)OCCCC)(OC(C)=O)C(=O)OCCCC | inactive
13 | CC1CCC2CC1C2(C)C (stereo not drawn) | inactive
14 | Nc1ccc2c(O)cc(S(=O)(=O)O)cc2c1 | inactive
15 | Oc1ccc(O)cc1 | inactive
16 | CCCCCCCCCC(=O)O | inactive
17 | O=C(O)CCCCC(=O)O | inactive

Row | SMILES | Potency
18 | CC(C)=CCC/C(C)=C\CO | inactive
19 | CC(=O)Oc1ccccc1C(=O)O | inactive
20 | COc1ccc2[nH]cc(CCNC(C)=O)c2c1 | inactive
21 | CCNc1ccccc1 | inactive
22 | C=CC(=O)OCCCCCCCC(C)C | inactive
23 | CC1(C)OC(=O)NC1=O | inactive
24 | Nc1ccc(S(=O)(=O)Nc2cnc3ccccc3n2)cc1 | inactive
25 | O=[Se](O)O | inactive
26 | Cc1ccc(O)c(-n2nc3ccccc3n2)c1 | inactive
27 | c1ccc2cc(Nc3ccc(Nc4ccc5ccccc5c4)cc3)ccc2c1 | inactive
28 | C[Si]1(C)O[Si](C)(C)O[Si](C)(C)O[Si](C)(C)O1 | inactive
29 | O=C1C(c2[nH]c3ccccc3c2O)=Nc2ccccc21 | inactive
30 | CN1C(=O)CC[C@H]1c1cccnc1 | inactive
31 | O=c1n(CC2CO2)c(=O)n(CC2CO2)c(=O)n1CC1CO1 (stereo not drawn) | inactive
32 | O=C(OCCOCCOC(=O)c1ccccc1)c1ccccc1 | inactive
33 | CC(C)(N)CO | inactive
